Compound activity deposited in PubChem by several laboratories.
Only some compounds are listed: those with a hit (about 1.4% of all), similar ones and a draw of the others.
MBD2 inh – MBD2-methylated oligo binding inhibition | Q9UBB5 | 0.31% of 370,000 active | inhibition, % at 4.4 µM | TR-FRET, MBD2 binding to methylated oligonucleotide; in the data active means inhibition above about 13%
Target sequence (Q9UBB5 whole entry, looked up): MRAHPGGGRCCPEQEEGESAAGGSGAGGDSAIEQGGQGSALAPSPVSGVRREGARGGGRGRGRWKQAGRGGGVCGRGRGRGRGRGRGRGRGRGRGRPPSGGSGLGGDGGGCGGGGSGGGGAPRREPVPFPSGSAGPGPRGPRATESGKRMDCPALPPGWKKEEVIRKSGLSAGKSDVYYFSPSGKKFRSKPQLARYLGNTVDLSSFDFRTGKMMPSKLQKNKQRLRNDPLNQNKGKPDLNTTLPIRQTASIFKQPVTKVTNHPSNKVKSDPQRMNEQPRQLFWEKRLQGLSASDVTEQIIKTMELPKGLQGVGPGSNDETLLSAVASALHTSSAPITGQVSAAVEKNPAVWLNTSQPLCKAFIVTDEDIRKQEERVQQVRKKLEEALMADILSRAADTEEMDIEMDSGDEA
Casp6 inh – caspase-6 (human) enzyme inhibition; purified caspase-6, Z-VEID-R110 cleavage fluorescence; inhibition, % at 12.5 µM; 0.53% of 350,000 active;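 active means mean inhibition across replicates at least about 35%, with every replicate also reaching that limit, limit read from the data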;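 further: 0% = median of neutral control wells and 100% = no fluorescence left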
UHRF1 MBD2 ctr – blocks human UHRF1 binding to methylated DNA. Q96T88. UHRF1 binding to methylated oligo, TR-FRET. inhibition, % at 4.4 µM. 0.75% of 370,000 active; in the data active means inhibition above about 21%;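 further: UHRF1 SRA domain binding a hemimethylated CpG hairpin DNA probe; 0% = median of test compound wells and 100% = reference inhibitor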
LEDGF integ inh – blocks HIV-1 LEDGF/p75-dependent DNA integration | TR-FRET IN-LEDGF/p75 DNA integration, Eu/Cy5 | inhibition, % at 3.7 µM | 0.64% of 370,000 active;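 active means inhibition above the screen-wide mean plus 3 SD, cut at about 13% in these data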;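 further: signal is the Cy5 over europium emission ratio at 671 and 618 nm; 0% = plate median of compound wells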
IN multimer up – counter-screen for LEDGF/p75 integration inhibitors: HIV-1 integrase multimerization activators; activation, % at 7.7 µM; TR-FRET HIV-1 integrase multimerization, biochemical; 17% of 2,000 active; shares compounds with LEDGF integ inh; in the data active means activation above about 8.9%
TRFRET interf – TR-FRET optical interference, LEDGF/p75 integration counter-screen; TR-FRET optical interference counterscreen, HIV-1 IN multimerization; shares compounds with LEDGF integ inh; 2,000 tested, under 10 active; inhibition, % at 7.7 µM; AID 1053135;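 active means inhibition above the mean over all tested compounds plus 3 SD, which no compound reached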;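 further: 0% = integrase with antibodies and DMSO and 100% = antibodies without integrase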
IN-LEDGF confirm – LEDGF/p75-dependent HIV-1 integration inhibition, confirmation. shares compounds with LEDGF integ inh. TR-FRET LEDGF/p75-dependent HIV-1 integration, biochemical. inhibition, % at 3.7 µM. 36% of 2,000 active; in the data active means inhibition above about 14%
Starred values were filed as active, the others as inactive; . = not tested or not shown.

SMILES | MBD2 inh | Casp6 inh | UHRF1 MBD2 ctr | LEDGF integ inh | IN multimer up | TRFRET interf | IN-LEDGF confirm
O=C(Nc1ccccc1F)N[C@H]1C=C[C@@H](CC(=O)N2CCCCC2)O[C@H]1CO | . | 0.0 | . | . | . | . | .
Cc1ccc(C2=NN(C(=S)Nc3ccccc3)C(c3ccco3)C2)cc1 (configuration not stated) | -0.4 | . | -0.8 | 0.2 | . | . | .
COc1c2occc2c(OC)c2c(=O)cc(C)oc12 | 2.9 | 2.2 | 1.7 | -2.7 | . | . | .
O=C(/C=C/c1ccco1)Nc1cccc(C(=O)Nc2ccccc2C(=O)O)c1 | 12.4 | 59.9* | 36.6* | 18.5* | 3.3 | -16.5 | 12.7
O=C(CCN1CCCCC1)N[C@H]1CC[C@H](CCNS(=O)(=O)c2ccccc2)O[C@H]1CO | . | -0.9 | . | . | . | . | .
CCOc1ccc(CN(C)Cc2cc(=O)oc3cc(C)c(Cl)cc23)cc1 | 2.2 | -0.7 | -0.4 | -5.7 | . | . | .
Cc1oc(C)c2c(=O)ccc3c(c12)OC(N)=C(C#N)C3c1ccccc1 (configuration not stated) | -1.1 | . | 5.6 | 15.0* | -2.0 | 7.1 | 7.7
Cc1cccc(C)c1NC(=O)NCCSc1snnc1C | 1.8 | -2.5 | 2.0 | 15.0* | 0.1 | -0.5 | 2.0
CO[C@@H]1CN(C)C(=O)c2ccc(NC(=O)C3CCCC3)cc2OC[C@@H](C)N(CC2CC2)C[C@H]1C | . | 4.2 | . | . | . | . | .
CSc1nc2c([nH]1)c(=S)n(C)c(=O)n2C | -2.6 | -1.8 | -3.3 | 25.9* | 6.8 | -24.1 | -10.3
NC(=O)N/N=C/c1cccc(OCc2ccc(F)cc2)c1 | 3.8 | -2.1 | -4.2 | 0.4 | . | . | .
COc1ccc(C=C2C(=O)OC(C)(C)OC2=O)cc1OC | 0.5 | -4.2 | 1.4 | -5.0 | . | . | .
Cc1[nH]c(=O)[nH]c1C(=O)CCCCC(=O)OCC(=O)Nc1ccccn1 | 1.6 | . | -2.6 | 82.0* | 0.4 | -1.8 | 80.7*
COc1ccc(S(=O)(=O)Nc2ccc3c(c2)CC(=O)N([C@H](C)CO)C[C@@H](C)[C@@H](CN(C)C(=O)NC(C)C)O3)cc1 | . | -0.6 | . | . | . | . | .
O=C1c2ccccc2C(=O)C1(CO)c1ccc(OC(F)F)cc1 | 0.1 | -0.8 | 3.5 | -2.4 | . | . | .
COc1ccc(CCNC(=O)Cn2c(=O)oc3cc(Cl)ccc32)cc1OC | 0.7 | 2.0 | -1.5 | 33.8* | -0.3 | 1.4 | -1.0
CN=c1scc(-c2cccs2)n1/N=C/c1ccccc1O | 0.0 | 0.5 | -0.1 | -2.6 | . | . | .
CC(=O)c1cccc(-c2ccc3c(=O)[nH]c(Nc4ccccc4)cc3c2)c1 | 0.9 | 94.7* | 2.1 | 21.2* | 4.0 | -14.4 | 71.1*
CCCCc1cc(=O)oc2c(CN3CCCC3)c(O)ccc12 | -3.8 | . | 0.6 | -4.9 | . | . | .
CNCc1ccccc1Sc1ccc(O)c(O)c1 | 12.1 | 7.0 | 17.0 | 14.5* | 2.6 | -13.3 | 10.4
CC(OC(=O)c1ccc2ccccc2n1)C(=O)Nc1ccc(N2CCOCC2)cc1 (configuration not stated) | 3.7 | . | -0.7 | 14.9* | 1.0 | -4.8 | -7.3
COc1cccc(NC(=O)C[C@@H]2CC[C@@H]3[C@H](COc4ccc(NC(=O)C5CCCCC5)cc4C(=O)N3C)O2)c1 | . | -0.2 | . | . | . | . | .
Cc1cc(Cl)ccc1OCCCC(=O)NCCCn1ccnc1 | 2.2 | 11.2 | 0.1 | -5.8 | . | . | .
COC(=O)c1cc(NS(=O)(=O)c2ccc(N3CCOCC3)c(N)c2)cc(C(=O)OC)c1 | 3.3 | -0.2 | 2.4 | 14.4* | 0.3 | -1.5 | -5.9
CN=c1scc(-c2cccs2)n1/N=C/c1ccc(O)c(O)c1O | 3.9 | 23.8 | 7.9 | 27.6* | 5.0 | -25.1 | 42.0*
C[C@H]1CN([C@@H](C)CO)S(=O)(=O)c2ccc(-c3ccccc3)cc2O[C@H]1CN(C)C(=O)Nc1ccccc1F | . | 1.5 | . | . | . | . | .
COc1ccc(/C=N/NC(=O)c2nn(-c3ccccc3)c(=O)c3c(N)scc23)cc1 | -1.8 | . | 12.0 | 17.2* | 6.5 | -23.2 | 16.6*
COCC(=O)N1[C@H](CO)[C@@H]2c3ccccc3N(C(=O)C3CC3)C[C@@H]21 | . | 0.1 | . | . | . | . | .
c1ccc(-c2noc(CN3CCN(C(c4ccccc4)c4ccccc4)CC3)n2)cc1 | -0.7 | . | -0.3 | 15.2* | 0.3 | -1.5 | -1.0
O=C(N/N=C/C=C/c1ccco1)/C(=C/c1ccccc1)NC(=O)c1ccccc1 | -1.0 | 2.9 | -0.9 | 17.5* | 7.7 | -38.7 | 29.2*
